PubChem BioAssay (Tox21)
Records with an inconclusive call do not appear. Calls of active or inactive are those of the source. Unless noted, calls follow the shape of the dose curve; as a rule, active = well fitted curve in the direction sought with a large enough effect in the repeat runs; inconclusive = weak or mixed curves; inactive = no such curve, though single readings can be large; an effect the other way counts as inactive or inconclusive.

Legend:
[1] = qHTS assay for small molecule agonists of the p53 signaling pathway - cell viability (AID 651633; calls by dose curve; also: nearly all actives have a fitted effect of over 30% in size; also: potency is read from the fitted curve at half-maximal effect)
Summary of the method: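 p53RE-bla cells, seeded at 4,000 per well and rested 5 h at 37 C/5% CO2, received compounds in DMSO for 16 h at 37 C. CellTiter-Glo was then added, and luminescence was read after 30 min at room temperature to gauge cytotoxicity.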

[2] = qHTS assay to test for compound auto fluorescence at 590 nm (red) in HepG2 cells (AID 720674)
Summary of the method: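 Rose Bengal sodium served as the red fluorophore standard. HepG2 monolayers (overnight attachment, MEM with 10% FBS) were exposed to test compounds for 1 hr at 37 C and read at Ex 540/Em 590 nm.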

[3] = qHTS assay to test for compound auto fluorescence at 460 nm (blue) in HEK293 cells (AID 720678); also: potency is read from the fitted curve at half-maximal effect
Summary of the method: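 HEK293 cells (2,000/well, medium with 10% dialyzed FBS) attached 4-5 hr, then exposed to compound overnight at 37C, 5% CO2. Blue fluorescence read at 405/460 nm, with triamterene as reference fluorophore.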

[4] = qHTS assay to test for compound auto fluorescence at 590 nm (red) in HEK293 cells (AID 720679)
Summary of the method: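 HEK293 cells (2,000/well, 10% dialyzed FBS) attached 4-5 hr, then dosed with compound or DMSO and incubated overnight at 37C, 5% CO2. Red fluorescence read at 540/590 nm, Rose Bengal sodium as reference fluorophore.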

[5] = qHTS assay to test for compound auto fluorescence at 460 nm (blue) in HEK293 cell free culture (AID 720681); also: potency is read from the fitted curve at half-maximal effect
Summary of the method: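 Test compounds were pinned into cell-free culture medium (DMEM with 10% FBS) and fluorescence was read directly at Ex/Em 405/460 nm. Signals were expressed as fluorescence equivalents of triamterene, with DMSO vehicle as control.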

[6] = qHTS assay to test for compound auto fluorescence at 535 nm (green) in HEK293 cell free culture (AID 720682)
Summary of the method: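 Using fluorescein as calibrant, autofluorescence was quantified at 485/535 nm in cell-free DMEM containing 10% FBS after pintool addition of compound or vehicle.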

[7] = qHTS assay to test for compound auto fluorescence at 590 nm (red) in HEK293 cell free culture (AID 720683)
Summary of the method: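 Tox21 10K library compounds were pinned into cell-free DMEM with 10% FBS and fluorescence was read at excitation 540 nm. Activity is expressed as Rose Bengal sodium equivalency.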

[8] = qHTS assay to test for compound auto fluorescence at 590 nm (red) in HepG2 cell free culture (AID 720684)
Summary of the method: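 Red fluorescence (540 nm excitation, 590 nm emission) was measured after compound transfer into cell-free MEM supplemented with 10% FBS. Values are equivalencies against Rose Bengal sodium.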

[9] = qHTS assay to test for compound auto fluorescence at 460 nm (blue) in HepG2 cell free culture (AID 720685); also: potency is read from the fitted curve at half-maximal effect
Summary of the method: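 Compound (23 nL) or DMSO pinned into cell-free MEM with 10% FBS; blue fluorescence read at 405/460 nm excitation/emission, expressed as auto-fluorescence equivalency to triamterene.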

[10] = qHTS assay to test for compound auto fluorescence at 535 nm (green) in HepG2 cell free culture (AID 720686)
[11] = qHTS assay to test for compound auto fluorescence at 460 nm (blue) in HepG2 cells (AID 720687); also: potency is read from the fitted curve at half-maximal effect
Summary of the method: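 Cells (2,000/well in MEM with 10% FBS) attached overnight at 37 C, then were exposed to compound or DMSO for 1 hr at 37 C, 5% CO2. Fluorescence read at Ex/Em 405/460 nm, expressed as triamterene-equivalent signal.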

[12] = qHTS assay to identify small molecule antagonists of the glucocorticoid receptor (GR) signaling pathway - cell viability counter screen (AID 720693); also: nearly all actives have a fitted effect of over 55% in size; also: potency is read from the fitted curve at half-maximal effect
[13] = qHTS assay to identify small molecule antagonists of the androgen receptor (AR) signaling pathway - cell viability counter screen (AID 743033; also: nearly all actives have a fitted effect of over 45% in size; also: potency is read from the fitted curve at half-maximal effect)
[14] = qHTS assay to identify small molecule antagonists of the estrogen receptor alpha (ER-alpha) signaling pathway - cell viability counter screen (AID 743074; calls by dose curve;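 also: HEK293 cells carrying ER-alpha-UAS-bla reporter stimulated with 17beta-estradiol; nearly all actives have a fitted effect of over 45% in size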; also: potency is read from the fitted curve at half-maximal effect)
Aromatase (Homo sapiens) = Aromatase (Homo sapiens) (UniProt P11511); experiment: qHTS assay to identify aromatase inhibitors (AID 743083); also: nearly all actives have a fitted effect of over 55% in size; also: potency is read from the fitted curve at half-maximal effect
[15] = qHTS assay to identify small molecule phospholipidosis (PLD) inducers (AID 1259344; active = well fitted curve in the direction sought with a large enough effect; an effect the other way counts as inactive or inconclusive)
Summary of the method: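 HepG2 cells on collagen I, attached 4 h at 37 C, were co-treated with compound and LipidTOX Red dye for 24 h at 37 C, then fixed with paraformaldehyde plus Hoechst 33342 and imaged by high-content microscopy for phospholipid accumulation.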

[16] = qHTS assay for small molecules that induce genotoxicity in human embryonic kidney cells expressing luciferase-tagged ATAD5 - cell viability (AID 651634; calls by dose curve; also: nearly all actives have a fitted effect of over 25% in size; also: potency is read from the fitted curve at half-maximal effect)
Summary of the method: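 HEK293T cells expressing luciferase-tagged ATAD5 were exposed to compound or DMSO for 15.5 hr at 37C, 5% CO2. Viability was then read as live-cell protease activity by CellTiter-Fluor fluorescence after 30 min at 37C.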

[17] = qHTS assay to identify small molecule antagonists of the androgen receptor (AR) signaling pathway using the MDA cell line - cell viability counter screen (AID 743041; also: nearly all actives have a fitted effect of over 45% in size; also: potency is read from the fitted curve at half-maximal effect)
Summary of the method: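 MDA-kb2 AR-luc human breast carcinoma cells (MMTV-luciferase, AR/GR responsive) were treated with compounds plus R1881 agonist for 16 h at 37 °C. Viability was read as CellTiter-Fluor fluorescence in the same wells as the reporter assay.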

[18] = qHTS assay to identify aromatase inhibitors - cell viability counter screen (AID 743084);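 also: cells stimulated with testosterone during compound exposure; nearly all actives have a fitted effect of over 55% in size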; also: potency is read from the fitted curve at half-maximal effect
[19] = qHTS assay to identify small molecule that activate the aryl hydrocarbon receptor (AhR) signaling pathway - cell viability counter screen (AID 743086); also: nearly all actives have a fitted effect of over 45% in size; also: potency is read from the fitted curve at half-maximal effect
Summary of the method: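 HepG2-AhR-luc (HG2L7.5c1) cells, 4000/well, were preincubated 5 h at 37C, exposed to compound in qHTS format for 24 hr at 37C, then given CellTiter-Fluor for 30 min; viability was read as fluorescence in the reporter wells.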
% is scaled to controls: 0 for no effect and ±100 for the full control effect; tags tell the direction and shape of the fitted curve or compound fluorescence and quenching.

Aromatase (Homo sapiens), sequence (P11511 whole entry, looked up): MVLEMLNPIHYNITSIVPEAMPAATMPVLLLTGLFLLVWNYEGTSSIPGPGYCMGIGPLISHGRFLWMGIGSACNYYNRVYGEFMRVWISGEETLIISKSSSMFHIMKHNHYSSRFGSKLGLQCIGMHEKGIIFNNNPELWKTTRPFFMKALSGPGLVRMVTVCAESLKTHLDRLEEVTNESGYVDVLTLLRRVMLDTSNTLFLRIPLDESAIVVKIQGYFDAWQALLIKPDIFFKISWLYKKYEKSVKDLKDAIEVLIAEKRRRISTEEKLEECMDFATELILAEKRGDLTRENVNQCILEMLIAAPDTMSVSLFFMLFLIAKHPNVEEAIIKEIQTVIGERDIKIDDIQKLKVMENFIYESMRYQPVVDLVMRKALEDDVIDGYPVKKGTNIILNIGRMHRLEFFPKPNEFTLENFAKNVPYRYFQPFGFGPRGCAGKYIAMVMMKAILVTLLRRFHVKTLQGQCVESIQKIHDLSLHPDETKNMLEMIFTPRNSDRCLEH

O=c1ccc2cc(O[C@@H]3O[C@H](CO)[C@@H](O)[C@H](O)[C@H]3O)c(O)cc2o1
inactive: Potency [1] | outcome [2] | outcome [4] | Potency [6] | outcome [7] | outcome [8] | Potency [10] | Potency [12] | Potency [13] | Potency [14] | Potency (Aromatase (Homo sapiens)) | Potency [15]
active: Potency [3] 10 µM [fluorescent] | Potency [5] 8.91 µM | Potency [9] 8.91 µM [fluorescent] | Potency [11] 10 µM [fluorescent]

C/C=C(\CC)C(=O)NC(N)=O
inactive: Potency [1] | Potency [16] | Potency [3] | outcome [4] | Potency [5] | Potency [6] | outcome [7] | outcome [8] | Potency [9] | Potency [10] | Potency [11] | Potency [12] | Potency [13] | Potency [17] | Potency [14] | Potency (Aromatase (Homo sapiens)) | Potency [18] | Potency [19] | Potency [15]

COc1ccc(OC)c(C[C@H](C)N)c1
inactive: Potency [16] | outcome [2] | Potency [3] | outcome [4] | Potency [5] | Potency [6] | outcome [7] | Potency [9] | Potency [10] | Potency [12] | Potency [13] | Potency (Aromatase (Homo sapiens)) | Potency [18] | Potency [19] | Potency [15]

O=P1(N(CCCl)CCCl)NC(OO)CCO1 (configuration not stated)
inactive: Potency [1] | Potency [16] | outcome [2] | Potency [3] | outcome [4] | Potency [5] | Potency [6] | outcome [7] | outcome [8] | Potency [9] | Potency [10] | Potency [11] | Potency [13] | Potency [17] | Potency [14] | Potency (Aromatase (Homo sapiens)) | Potency [18] | Potency [19] | Potency [15]

C[C@@H]1[C@@H]2Cc3ccc(O)cc3[C@@]1(C)CCN2CC1CC1
inactive: Potency [1] | Potency [16] | outcome [2] | Potency [3] | outcome [4] | Potency [5] | Potency [6] | outcome [7] | outcome [8] | Potency [9] | Potency [10] | Potency [11] | Potency [12] | Potency [13] | Potency [17] | Potency [14] | Potency (Aromatase (Homo sapiens)) | Potency [18] | Potency [19] | PLD induction [15] 5.17% [at 7.66 µM]

C=CCC1(C(C)CCC)C(=O)N=C(S)NC1=O (configuration not stated)
inactive: Potency [1] | Potency [16] | Potency [3] | outcome [4] | Potency [5] | Potency [6] | outcome [7] | outcome [8] | Potency [9] | Potency [10] | Potency [11] | Potency [12] | Potency [13] | Potency [17] | Potency [14] | Potency (Aromatase (Homo sapiens)) | Potency [18] | Potency [19] | Potency [15]

C=C[C@H]1CN2CC[C@H]1C[C@H]2[C@H](OC(=O)OCC)c1ccnc2ccc(OC)cc12
inactive: Potency [1] | Potency [16] | outcome [2] | Potency [3] | outcome [4] | Potency [5] | Potency [6] | outcome [7] | outcome [8] | Potency [9] | Potency [10] | Potency [11] | Potency [12] | Potency [13] | Potency [17] | Potency (Aromatase (Homo sapiens)) | Potency [18] | Potency [19] | Potency [15]

Cc1cc(C)cc(C(=O)OC2C[C@H]3CC[C@@H](C2)N3C)c1 (some centres not stated)
inactive: Potency [1] | Potency [16] | outcome [2] | Potency [3] | outcome [4] | Potency [5] | Potency [6] | outcome [7] | outcome [8] | Potency [9] | Potency [10] | Potency [11] | Potency [12] | Potency [13] | Potency [17] | Potency [14] | Potency (Aromatase (Homo sapiens)) | Potency [18] | Potency [15]

CN[C@]1(c2ccccc2Cl)CCCCC1=O
inactive: Potency [1] | Potency [16] | outcome [2] | Potency [3] | outcome [4] | Potency [5] | outcome [7] | outcome [8] | Potency [9] | Potency [10] | Potency [11] | Potency [12] | Potency [13] | Potency [17] | Potency (Aromatase (Homo sapiens)) | Potency [18] | Potency [19] | Potency [15]

C[C@H]1[C@H]2Cc3ccc(O)cc3[C@]1(C)CCN2CCc1ccccc1
inactive: Potency [1] | Potency [16] | outcome [2] | Potency [3] | outcome [4] | Potency [5] | Potency [6] | outcome [7] | outcome [8] | Potency [9] | Potency [10] | Potency [11] | Potency [12] | Potency [13] | Potency [14] | Potency (Aromatase (Homo sapiens)) | Potency [18] | Potency [15]

CCCCNC(C)(C)[P+](=O)O
inactive: Potency [1] | Potency [16] | outcome [2] | Potency [3] | outcome [4] | Potency [5] | Potency [6] | outcome [7] | outcome [8] | Potency [9] | Potency [10] | Potency [11] | Potency [12] | Potency [13] | Potency [17] | Potency (Aromatase (Homo sapiens)) | Potency [18] | Potency [19] | Potency [15]

[H+].[H+].[Hg+2].[O-]B([O-])[O-].[c-]1ccccc1
active: Potency [1] 668 nM | Potency [16] 9.44 µM | Potency [12] 2.68 µM | Potency [13] 9.52 µM | Potency [17] 13.3 µM | Potency [14] 6.01 µM | Potency (Aromatase (Homo sapiens)) 7.5 µM | Potency [18] 10.6 µM | Potency [19] 21.1 µM
inactive: outcome [2] | Potency [3] | outcome [4] | Potency [5] | Potency [6] | outcome [7] | outcome [8] | Potency [9] | Potency [10] | Potency [11] | Potency [15]

C[C@@H](Cc1ccccc1)NCCC(c1ccccc1)c1ccccc1
inactive: Potency [1] | Potency [16] | outcome [2] | Potency [3] | outcome [4] | Potency [5] | Potency [6] | outcome [7] | outcome [8] | Potency [9] | Potency [10] | Potency [12] | Potency [13] | Potency [14] | Potency (Aromatase (Homo sapiens)) | Potency [18] | Potency [15]

C=CCC1([C@@H](C)CCC)C(=O)NC(=O)NC1=O
inactive: Potency [1] | Potency [16] | outcome [2] | Potency [3] | outcome [4] | Potency [5] | Potency [6] | outcome [7] | Potency [9] | Potency [10] | Potency [11] | Potency [12] | Potency [13] | Potency [17] | Potency [14] | Potency (Aromatase (Homo sapiens)) | Potency [18] | Potency [19] | Potency [15]
